TDP1 cell noCPT – qHTS for Inhibitors of human tyrosyl-DNA phosphodiesterase 1 (TDP1): qHTS in cells in absence of CPT; DT40 Tdp1-/- hTDP1 cells, no CPT, ATP luminescence, 48 h; Potency, µM (highest dose often 46.2 µM), without a hit: at the highest dose activity change, negative = growth inhibition, usual class: inhibitors; actives 15% (n = 420,000); AID 686978, 2013; note: potency is the fitted concentration of half-maximal effect; nearly all actives have a fitted effect of over 55% in size
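Stably hTDP1-transfected Tdp1-null chicken DT40 cells were treated with library compounds minus camptothecin and grown for at least 48 hr at 37 °C, after which cellular ATP was quantified by luminescence.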
HT1080 IDH1KD tx – kills HT-1080 cells with IDH1 knockdown | HT-1080 IDH1 knockdown viability, ATP luminescence, 48 h | Potency, µM (top dose mostly 46.1 µM), inactives show top-dose activity, negative = toxicity, actives largely listed as cytotoxic | actives 2% (n = 360,000);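 note: potency is the fitted concentration of half-maximal effect; 0% = DMSO wells and -100% = cell-free medium wells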
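Cytotoxicity counter-line: IDH1KD HT-1080, 48 h, CellTiter-Glo. Curves classed by r2, magnitude and activity.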
DT40 TDP1 CPT – DT40-hTDP1 cell growth loss with CPT. actives 12% (n = 420,000). chicken DT40 Tdp1-/-;hTDP1 cells + 20 nM CPT, ATP luminescence, 48 h. Potency, µM (series often up to 46.2 µM), inactives show top-dose activity change, negative = growth inhibition, usual class: inhibitors; note: potency is the fitted concentration of half-maximal effect; nearly all actives have a fitted effect of over 55% in size
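Cell growth measured by CellTiter-Glo luminescence after a minimum 48 h, 37 C compound exposure with 20 nM CPT in Tdp1-knockout DT40 cells stably expressing hTDP1, seeded 400/well; qHTS titration format.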
IL-1B inflam inh – inhibitors of inflammasome signaling (IL-1 beta secretion); THP-1 LPS/ATP IL-1B secretion, AlphaLISA, 16 h; stronger effect = lower value; activity change, % at 57.5 µM; actives 4.7% (n = 360,000); in the data active = activity change below about -50%; inconclusive = mostly about -30% to -49%
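Secreted IL-1B measured by AlphaLISA bead assay after 16 h compound exposure of THP-1 cells; compounds (final up to 57.5 uM) added 1 h before LPS (250 ng/mL) and ATP (1.25 mM) stimulation; lower signal means less secretion.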
12-LOX inh – inhibitors of human 12S-lipoxygenase ALOX12; AID 1671190; Potency, µM (titrated, usually from 108 µM), for inactives: at the highest dose activity change, negative = inhibition, actives largely listed as inhibitors; purified 12hLO, xylenol orange hydroperoxide absorbance; actives 1.1% (n = 580,000); P18054; note: potency is the fitted concentration of half-maximal effect
Target sequence (P18054 whole entry, looked up): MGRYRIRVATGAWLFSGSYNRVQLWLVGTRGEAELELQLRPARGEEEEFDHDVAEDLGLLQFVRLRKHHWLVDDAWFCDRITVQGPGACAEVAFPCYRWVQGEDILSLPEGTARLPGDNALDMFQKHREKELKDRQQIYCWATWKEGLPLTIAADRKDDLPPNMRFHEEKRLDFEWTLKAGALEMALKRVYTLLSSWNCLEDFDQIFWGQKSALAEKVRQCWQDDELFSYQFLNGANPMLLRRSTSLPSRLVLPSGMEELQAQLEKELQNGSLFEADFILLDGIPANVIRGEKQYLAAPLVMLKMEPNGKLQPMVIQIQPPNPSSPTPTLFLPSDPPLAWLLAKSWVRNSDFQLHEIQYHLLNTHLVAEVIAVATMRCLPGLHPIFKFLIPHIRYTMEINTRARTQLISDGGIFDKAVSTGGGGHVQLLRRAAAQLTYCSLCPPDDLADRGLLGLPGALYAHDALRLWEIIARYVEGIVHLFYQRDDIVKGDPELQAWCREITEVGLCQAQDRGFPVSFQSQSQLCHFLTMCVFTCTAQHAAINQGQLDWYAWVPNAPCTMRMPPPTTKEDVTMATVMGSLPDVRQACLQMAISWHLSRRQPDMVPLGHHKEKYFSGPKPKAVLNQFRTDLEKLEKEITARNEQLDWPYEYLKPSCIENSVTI
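Purified human 12hLO at 150 nM in 25 mM Hepes, 0.01% Triton X-100, pH 7.0, preincubated 15 min at room temperature with compound. Reaction started with 40 uM arachidonic acid, 30 min at room temperature. Hydroperoxide measured by Fe-xylenol orange, 573/405 nm absorbance ratio.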
HT1080-NT tox – kills 2HG-producing HT-1080-NT fibrosarcoma cells. Potency, µM (top dose mostly 46.1 µM), without a hit: top-dose activity, negative = less viability, usual class: cytotoxic. HT-1080-NT fibrosarcoma viability, CellTiter-Glo ATP luminescence, 48 h. actives 1.6% (n = 360,000). AID 686970;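 note: NT is the 2HG producing partner of a matched IDH1 knockdown line; potency is the fitted concentration of half-maximal effect; 0% = DMSO-treated cells and -100% = media-only wells without cells; nearly all actives have a fitted effect of over 55% in size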
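Compounds were tested in concentration-response format on HT-1080-NT cells for 48 hours at 37 degrees C. Cell viability came from CellTiter-Glo luminescence; curves were classified by r2, response magnitude and activity.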
* hit, by the source's call; ? = inconclusive; · = not tested or not shown; [ ] = dose if it differs, or a comment. Shown is part of a subset that was picked to be rich in hits. Unless noted, calls come from the whole dose curve; as a rule, active = well fitted curve in the direction sought with a large enough effect; inconclusive = small, poorly fitted or top-dose-only effect, or another doubt; inactive = no such curve, though single readings can be large; an effect the other way counts as inactive or inconclusive. Unless noted, % is set by controls: 0 for no effect and ±100 for the full control effect.

SMILES	TDP1 cell noCPT	HT1080 IDH1KD tx	DT40 TDP1 CPT	IL-1B inflam inh	12-LOX inh	HT1080-NT tox
CC(=O)c1cccc(S(=O)(=O)NCc2c(C)nn(Cc3ccccc3)c2C)c1	·	·	·	·	17%	·
O=C(CN1CCOCC1)N1CCc2ccccc2C(c2ccccc2)C1 (stereo not drawn)	?	3%	-21%	10	?	2%
CCc1cc(-c2n[nH]c(CCC(=O)O)c2-c2nc3ccccc3n2C)c(O)cc1O	6%	8%	-25%	10	-7%	12%
COc1ccc(C=CC(=O)c2ccc(OCc3ccccc3)c(OC)c2)cc1OC	18µM*	?	26µM*	-6	-4%	-14%
COc1ccccc1N(C)S(=O)(=O)c1ccc(C(=O)NC(C)(C)C)cc1	-6%	1%	-23%	4	0%	10%
O=C(c1cccc(Br)c1)N1CCC(n2c(=O)[nH]c3ccccc32)CC1	·	·	·	·	-16%	·
Cc1cccc(-c2noc([C@@H]3C[C@@H](O)CN3Cc3ccccn3)n2)c1	·	·	·	·	81%[176 µM]	·
CC(C)CC(=O)Nc1ccc([N+](=O)[O-])cc1Cl	4%	-2%	3%	-11	-17%	-1%
CC(Sc1nnc2ccccn12)C(=O)N1CCN(Cc2ccccc2)CC1 (stereo not drawn)	·	·	·	·	1%	·
Cc1ccc(C(=O)N(C)Cc2ccccc2C(F)(F)F)cc1	·	·	·	·	29%[176 µM]	·
Cc1cc(C(=O)NCCCOC(C)C)c2c(C3CCCN3)noc2n1 (stereo not drawn)	·	·	·	·	14µM*	·
CCOC(=O)CC1CCCCN1C(=O)c1ccc2oc(CCc3ccccc3)nc2c1 (stereo not drawn)	15µM*	-17%	21µM*	22	-1%	-13%
Cc1nc(N2CCOCC2)c2c(C)c(C(=O)Nc3ccc(F)cc3F)sc2n1	?	-14%	-28%	-68*	-2%	-3%
OC(COc1c(F)cc(Br)cc1F)CN1CCOCC1 (stereo not drawn)	2%	5%	3%	-5	-8%	-1%
CCOC(=O)C1CCN(C(=O)CCc2c(C)nc3cc(-c4ccccc4)nn3c2C)CC1	-28%	-1%	?	2	21%	7%
COC(=O)C1=C(C)N(Cc2ccccc2)C(=NCc2cc(OC)c(OC)c(OC)c2)N[C@H]1c1cccc(F)c1	8.2µM*	4%	12µM*	?	·	-3%
COc1ccc(Cn2c(-c3ccc(Br)cc3)c[n+]3ccccc23)cc1	2.1µM*	?	1.8µM*	-61*	-18%	?
N#Cc1ccccc1S(=O)(=O)N1CCN(c2cnccn2)CC1	-15%	14%	-26%	-19	-13%	20%
COc1ccc(NC(=O)N(Cc2cc3cc(C)ccc3[nH]c2=O)CC2CCCO2)cc1 (stereo not drawn)	?	-14%	18µM*	?	?	-20%
CCCCCC(C)NCc1sccc1C (stereo not drawn)	·	·	·	·	0.45µM*	·
COc1ccc(C2NC(=O)c3ccccc3N2)cc1OC (stereo not drawn)	-21%	3%	-21%	3	?	-1%
COc1cc2c(cc1OC)C(c1ccccc1)N(C(=O)c1cccc(S(C)(=O)=O)c1)CC2 (stereo not drawn)	?	0%	-2%	-18	?	-14%
O=C(CSc1n[nH]c(-c2ccccc2Cl)n1)NCCc1ccccc1	21µM*	·	9.2µM*	·	-16%	·
CCOC(=O)CCN(Cc1cc(C)ccc1C)CC1CC1	·	·	·	·	-9%	·
COCCNC(=O)C1(C)CCCN(Cc2cc(-c3ccccc3)on2)C1 (stereo not drawn)	23µM*	1%	13µM*	39	-25%	15%
SMILES	TDP1 cell noCPT	HT1080 IDH1KD tx	DT40 TDP1 CPT	IL-1B inflam inh	12-LOX inh	HT1080-NT tox
CCOc1ccc(CCNC(=O)CN2C(=O)COc3ccc(S(=O)(=O)N4CCCCCC4)cc32)cc1	·	·	·	·	-10%	·
COC(=O)C1=C(C)N=C2SC=C(CC(=O)NC3CCCCC3)N2C1c1cccc(OC)c1 (stereo not drawn)	·	·	·	·	44%	·
Cc1ccc(OCc2nc(-c3ccc(C(=O)N4CCN(c5cc(Cl)ccc5C)CC4)cc3)oc2C)cc1	12µM*	·	23µM*	·	-2%	·
COc1ccc(-c2nnc(SCC(=O)Nc3cccc(C(F)(F)F)c3)nc2-c2ccc(OC)cc2)cc1	18µM*	·	?	·	-23%	·
O=C(NCCc1csc(-c2ccccc2)n1)c1ccco1	?	-3%	18µM*	?	0%	3%
CCOc1ccccc1N(C)C(=O)c1cc2c(=O)n(CC)c3ccccc3c2s1	21µM*	-2%	21µM*	-68*	-40%	-2%
CC(C)(C)C(c1nc2ccccc2[nH]1)n1c(-c2cccc(S(C)(=O)=O)c2)nc2ccccc21 (stereo not drawn)	13µM*	9%	10µM*	?	-8%	2%
COCCNC(=O)c1nc(-c2cccc3[nH]ccc23)no1	·	·	·	·	-3%	·
Cc1ccc2oc(C(=O)N(Cc3sccc3C)C3CCS(=O)(=O)C3)c(C)c2c1 (stereo not drawn)	5.2µM*	·	5.8µM*	·	-6%	·
O=C(N/N=C/C=C/c1ccccc1[N+](=O)[O-])c1cc(-c2ccccc2)n[nH]1	15µM*	-19%	16µM*	0	4%	-23%
CC(=O)Nc1ccc(NC(=O)c2nc(S(=O)(=O)Cc3ccccc3)ncc2Cl)cc1	0.46µM*	-3%	0.26µM*	·	0%	-3%
c1cnc2c(-n3nc(C4CCOCC4)nc3C3CC3)cccc2c1	·	·	·	·	18%	·
Cc1nc2cc(C(=O)Nc3ccccc3N3CCCC3=O)ccc2n1-c1ccccc1	·	·	·	·	11%	·
Cc1nn(-c2ccccc2)c2c1N(CC(=O)NCc1ccc(N(C)C)cc1)C(=O)CS2	18µM*	·	?	·	-28%	·
CS(=O)(=O)c1ncc(Cl)c(C(=O)Nc2ccc3ccccc3c2)n1	0.65µM*	2.9µM*	1µM*	-99*	-2%	9.2µM*
Cc1[nH]n(-c2ccccc2)c(=O)c1C(=O)c1ccc(Cl)cc1	?	-29%	?	77	?	?
CC(C)(C)C(=O)Nc1ccc2oc(-c3cncc(Br)c3)nc2c1	·	·	·	·	-3%	·
Cc1cccc(C(=O)NCCC(=O)N2CCCCCC2)c1	·	·	·	·	33%	·

High-throughput results from PubChem BioAssay.
